In PMC4336329 (PLoS ONE, 2015):
Among all 310,000 compounds or so, about 14,000 (4.5%) showed an effect of 50% or more. The effect is printed as a negative number. Many of the other results were omitted from the sample, so strong results are more common in it than they were.

What follows are compounds tested against human ether-à-go-go-related gene (hERG) potassium channel (human, UniProt Q12809) (assay: primary screen, population patch clamp on CHO cells stably expressing hERG; higher = less effect of the substance).
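Also: peak tail current of the secondary pulse compared with the same well before compound.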

human ether-à-go-go-related gene (hERG) potassium channel, sequence (Q12809 whole entry, looked up): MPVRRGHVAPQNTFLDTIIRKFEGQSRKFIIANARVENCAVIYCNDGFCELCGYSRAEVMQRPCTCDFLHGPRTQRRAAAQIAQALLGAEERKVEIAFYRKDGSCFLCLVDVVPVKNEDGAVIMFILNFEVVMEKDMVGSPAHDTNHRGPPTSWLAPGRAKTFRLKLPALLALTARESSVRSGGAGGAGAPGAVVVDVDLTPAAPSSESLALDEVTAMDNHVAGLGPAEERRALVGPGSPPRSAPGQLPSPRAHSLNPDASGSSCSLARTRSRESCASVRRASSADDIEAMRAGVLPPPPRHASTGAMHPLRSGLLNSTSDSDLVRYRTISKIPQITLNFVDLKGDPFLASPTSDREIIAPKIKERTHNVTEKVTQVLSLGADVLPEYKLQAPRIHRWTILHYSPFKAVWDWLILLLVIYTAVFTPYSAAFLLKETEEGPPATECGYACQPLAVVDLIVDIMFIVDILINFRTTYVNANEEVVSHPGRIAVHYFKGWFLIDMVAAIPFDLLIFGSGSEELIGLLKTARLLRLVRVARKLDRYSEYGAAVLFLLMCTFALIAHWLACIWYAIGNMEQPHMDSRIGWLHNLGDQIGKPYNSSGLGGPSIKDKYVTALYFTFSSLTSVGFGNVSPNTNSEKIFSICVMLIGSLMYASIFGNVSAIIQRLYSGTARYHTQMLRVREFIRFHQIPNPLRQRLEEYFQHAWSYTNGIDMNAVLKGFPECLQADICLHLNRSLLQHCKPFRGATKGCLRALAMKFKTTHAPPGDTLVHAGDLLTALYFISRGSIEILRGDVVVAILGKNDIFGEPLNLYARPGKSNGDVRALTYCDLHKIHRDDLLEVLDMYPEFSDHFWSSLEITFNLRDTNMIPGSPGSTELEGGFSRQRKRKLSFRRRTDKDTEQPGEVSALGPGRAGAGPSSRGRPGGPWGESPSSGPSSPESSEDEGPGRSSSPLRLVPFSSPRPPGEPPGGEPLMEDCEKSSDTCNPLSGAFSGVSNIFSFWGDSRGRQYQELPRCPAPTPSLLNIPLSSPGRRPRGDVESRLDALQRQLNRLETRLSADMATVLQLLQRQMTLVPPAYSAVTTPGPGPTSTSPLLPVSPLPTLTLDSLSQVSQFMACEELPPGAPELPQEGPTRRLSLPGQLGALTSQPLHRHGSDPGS

Compound	hERG current change (%, negative = inhibition) at 10uM
Cc1c(C=O)c2ccccc2n1Cc1ccccc1	-2.16%
CNC(=S)N1CCN(c2ccc(Cl)c(Cl)c2)CC1	-6.17%
N#Cc1ccc(-c2ccc(OCC(O)CN3CCOCC3)cc2)cc1 (stereo not drawn)	-18.4%
CCOc1cc(N2CCOCC2)c(OCC)cc1NC(=O)CCS(=O)(=O)c1ccc(Cl)cc1	-35.5%
CC(=O)NNC(=O)CN1C(=O)CN=C(c2ccccc2)c2cc(Br)ccc21	13.1%
O=C1N(Cc2cccnc2)C[C@@H]2C[C@@H](c3cccc(OC4CCCC4)c3)N3CCC[C@@]123	-69.5%
CN(C)CCOc1ccccc1Cc1ccccc1.O=C(O)CC(O)(CC(=O)O)C(=O)O	-61.9%
O=C(NC(CC(=O)N1CCCC(C(F)(F)F)C1)c1ccccc1)c1ccccc1Cl (stereo not drawn)	-8.81%
COc1ccc(Oc2ccc(C(F)(F)F)cc2NC(=O)c2ccc(F)cc2)cc1	6.56%
COc1cc(OC)c(CN2CCC(Cc3ccccc3)CC2)cc1Br	-70.9%
O=C(/C=C/c1ccccc1)NC(=S)Nc1ccc(CN2CCOCC2)cc1	-18.9%
Cc1ccc(CNCCCSc2nc(C)cc(C)n2)cc1.Cl	-52.3%
CC1CC2(CC(C)(C(=O)CSc3nc4ccccc4s3)OC2=O)C(=O)O1 (stereo not drawn)	-1.16%
O=[N+]([O-])c1ccc(NCc2ccccc2)c2nonc12	19.7%
O=C(CN(Cc1ccco1)C(=O)c1cc(=O)[nH]c2ccccc12)Nc1ccccc1C(F)(F)F	-12%
COc1ccccc1S(=O)(=O)Cc1ccc(C(=O)NCCCN2CCN(c3ccc(F)cc3)CC2)o1	-79.2%
Cc1cccc(N2CCN(C(=O)c3ccc4c(c3)CCN4S(C)(=O)=O)CC2)c1C	-14.8%
CCOC(=O)c1sc(NC(=O)C(CC)Sc2nnc3c4ccccc4n(CC)c3n2)nc1C (stereo not drawn)	-59.4%
Cc1ccc(S(=O)(=O)N2CCN(CC(=O)N/N=C\c3ccc(Cl)c([N+](=O)[O-])c3)CC2)cc1	-30.8%
O=C(Nc1ccc(Cc2ccncc2)cc1)c1ccc(N2CCOCC2)c([N+](=O)[O-])c1	-59.1%
c1ccc2c(c1)[nH]c1c(N3CCSCC3)ncnc12	-4.82%

Compound	hERG current change (%, negative = inhibition) at 10uM
CCCCN(CC)CCCNC(=O)c1cn(C)c2ccc(S(=O)(=O)N(C)C3CCCCC3)cc2c1=O	-73.2%
CCSc1ccc2nnc(-c3cccs3)n2n1	-34%
Cc1cccc(Cn2c(SCCN3CCOCC3)nc3c2c(=O)n(C)c(=O)n3C)c1	-26.2%
CCCCCc1nnc(NC(=O)C2CCCO2)s1 (stereo not drawn)	-1.64%
CSc1cccc(NC(=S)N2CCC(N(C)C(C)C)CC2)c1	-16.2%
COc1ccc(NC(=O)COc2cccc(-n3cnnn3)c2)cc1	-54.3%
O=C(Nc1ccc(O)cc1)c1cc2n(n1)C(C(F)(F)F)CC(c1ccco1)N2 (stereo not drawn)	-5.45%
Cc1cccc(C(=O)NC(=S)N2CCN(c3ccc([N+](=O)[O-])cc3)CC2)c1	-2.77%
CCCCN(C(=O)C1CCC1)c1c(N)n(CC(C)C)c(=O)[nH]c1=O	1.74%
Cn1cnnc1SCc1cccc(Br)c1	0.347%
CCOC(=O)Cc1c(C)nc2c(-c3ccccc3)c[nH]n2c1=O	2.48%
CC(C)c1onc(C(=O)N2CCN(C(c3ccccc3)c3ccccc3)CC2)c1[N+](=O)[O-]	13.6%
CC(=O)Nc1ccc(OS(=O)(=O)c2ccc(Cl)cc2)cc1	-24.5%
CC(=O)c1ccc(N2CCN(C(=O)c3ccc4c(c3)OCO4)CC2)cc1	-45.4%
CCOc1cc(CNc2nn[nH]n2)ccc1OCC(=O)NC(C)(C)C	13.2%
CC(C)CCN1C(=O)c2ccc(C(=O)OCC(=O)N(C)C3CCS(=O)(=O)C3)cc2C1=O (stereo not drawn)	-8.41%
COc1cc(OC)cc(C(=O)N2CCN(C(=O)c3ccc(OC)c(OC)c3)CC2)c1	-14%
CSc1cccc(CN2CCC(CO)(Cc3ccccc3)CC2)c1	-44.8%
CCC(Sc1nc(N)c(NC(=O)c2ccc(Br)o2)c(=O)[nH]1)C(=O)O (stereo not drawn)	15.4%
COc1ccc(CCn2c(-c3ccco3)nc3nc4ccccc4nc32)cc1	-3.77%
CC(C)C(NC(=O)c1ccccc1)C(=O)NC1CCCc2ccccc21 (stereo not drawn)	15%
